This note sets out measurements from PubChem BioAssay (NCATS).

SMILES strings stand for the structures. Results filed as inconclusive are left out. A call without a number means that no potency is given here. Active and inactive are the calls of the source. Calls follow the shape of the full dose curve.

The first assay in a line: Primary qHTS for inhibitors of SARS-S pseudo-typed particle cell entry (AID 1479145). Also: nearly all actives have a fitted effect of over 45% in size. The conditions noted are these: SARS-S pseudotyped particle cell entry, luciferase reporter; series mostly up to 57.1 µM. On the technique in general: In qHTS, concentration-response curves come from the screen itself.
Take `CC(=O)OCC1=C(C(=O)O)N2C(=O)[C@@H](NC(=O)Cc3cccs3)[C@H]2SC1`: the Potency result is “inactive”.
The same measure, in the same setting: the value for `C[C@]12CCC(=O)C=C1CC[C@H]1[C@@H]3CC[C@](O)(C(=O)CO)[C@@]3(C)C[C@H](O)[C@@]12F` was “inactive”; that for `Nc1nc2ccc(OC(F)(F)F)cc2s1` was “inactive”.
Same read-out and setting: the value for `COC(=O)C1=C(C)NC(C)=C(C(=O)OCCc2ccc(N3CCN(C(c4ccccc4)c4ccccc4)CC3)cc2)C1c1cccc([N+](=O)[O-])c1` (stereo unspecified) was “inactive”; that for `NC(=O)NC(=O)Cc1ccccc1` was “inactive”.
Consider `CN1C[C@H](C(=O)N[C@]2(C)O[C@@]3(O)[C@@H]4CCCN4C(=O)[C@H](Cc4ccccc4)N3C2=O)C=C2c3cccc4[nH]cc(c34)C[C@H]21`, for which the Potency result was “inactive”.
On the same count and under the same terms, the value for `C[C@@H](CN1CC(=O)NC(=O)C1)N1CC(=O)NC(=O)C1` was “inactive”; that for `CCOC(=O)c1ccccc1O` was “inactive”; that for `Nc1c(I)cc(I)c(C(=O)N(CCC(=O)O)c2ccccc2)c1I` was “inactive”.
Take `O=C(O)/C=C(\CC(=O)O)C(=O)O`: the Potency result is “inactive”.
Same read-out and setting: the value for `CC(C)COC(=O)c1ccc(N)cc1` was “inactive”; that for `COC(=O)[C@@H]1[C@H]2C[C@H]3c4[nH]c5ccccc5c4CCN3C[C@@H]2CC[C@@H]1O` was “inactive”; that for `Cc1cccc(C)c1OCC(=O)N[C@@H](Cc1ccccc1)[C@@H](O)C[C@H](Cc1ccccc1)NC(=O)[C@H](C(C)C)N1CCCNC1=O` was “inactive”.
On the same count and under the same terms, the result for `CC(=O)Nc1ccc(OC(=O)c2ccccc2OC(C)=O)cc1` reads “inactive”.
For the compound `NC(=O)c1cnccn1`, the Potency entry is “inactive”.
The same measure, in the same setting: the result for `CN=C(NC#N)NCCSCc1nc[nH]c1C` reads “inactive”.
Turning to `O=C(O)CCCCC(=O)O`, the Potency entry was “inactive”.
Still for that read-out and setting: the result for `Oc1ccc(OCc2ccccc2)cc1` reads “inactive”; that for `N#C[C@H]1C[C@H]2C[C@@H]2N1C(=O)[C@@H](N)C12CC3CC(CC(O)(C3)C1)C2`, “inactive”.
Same read-out and setting: the value for `CSCC[C@H](NC(=O)[C@H](Cc1ccc(OS(=O)(=O)O)cc1)NC(=O)[C@@H](N)CC(=O)O)C(=O)NCC(=O)N[C@@H](Cc1c[nH]c2ccccc12)C(=O)N[C@@H](CCSC)C(=O)N[C@@H](CC(=O)O)C(=O)N[C@@H](Cc1ccccc1)C(N)=O` was “inactive”.
The same measure, in the same setting: the result for `CCOC(=O)O[C@]1(C(=O)OCCl)CC[C@H]2[C@@H]3CCC4=CC(=O)C=C[C@]4(C)[C@H]3[C@@H](O)C[C@@]21C` reads “inactive”; that for `CCCNC(C)C(=O)Nc1ccccc1C` (stereo unspecified), “inactive”; that for `CNNCc1ccc(C(=O)NC(C)C)cc1`, “inactive”.
Turning to `O=c1cc(O)c(Cl)c[nH]1`, the Potency result was “inactive”.
Turning to `O=C(O)c1ccccc1S`, the Potency result is “inactive”.
The same measure, in the same setting: the result for `Nc1nc(-c2ccccc2)c(Br)c(=O)[nH]1` reads “inactive”; that for `CCCCCCCN(CC)CCCC(O)c1ccc(NS(C)(=O)=O)cc1` (stereo unspecified), “inactive”.
Regarding `CC(C)c1ccc2oc3nc(N)c(C(=O)O)cc3c(=O)c2c1`, the Potency result is “inactive”.
The same measure, in the same setting: the value for `O=C(c1ccccc1)c1ccccc1` was “inactive”; that for `Nc1ncnc2c1ncn2[C@@H]1O[C@H](CO)[C@@H](O)[C@H]1O` was “inactive”.
Still for that read-out and setting: the value for `Clc1ccc2nsnc2c1NC1=NCCN1` was “inactive”.
On to `Cc1c(Nc2ncccc2C(=O)O)cccc1C(F)(F)F`, for which the Potency entry was “inactive”.
Still for that read-out and setting: the value for `OC[C@H]1O[C@H](O[C@]2(CCl)O[C@H](CCl)[C@@H](O)[C@@H]2O)[C@H](O)[C@@H](O)[C@H]1Cl` was “inactive”; that for `CO[C@@]1(NC(=O)CSCC#N)C(=O)N2C(C(=O)O)=C(CSc3nnnn3C)CS[C@@H]21` was “inactive”; that for `CN1CCC[C@@H]1c1cccnc1` was “inactive”.
The same measure, in the same setting: the value for `CN[C@@H]1CCc2[nH]c3ccc(C(N)=O)cc3c2C1` was “inactive”; that for `CC(C)OC(=O)OCOP(=O)(CO[C@H](C)Cn1cnc2c(N)ncnc21)OCOC(=O)OC(C)C` was “inactive”; that for `Cc1nnc(SCC2=C(C(=O)O)N3C(=O)[C@@H](NC(=O)Cn4cnnn4)[C@H]3SC2)s1` was “inactive”.

The next assay can be described thus: Primary qHTS for Huh7 cytotoxicity: counterscreen for inhibitors of MERS-S pseudotyped particle cell entry (AID 1479147). Also: potency is read from the fitted curve at half-maximal effect. Particulars: cell viability read-out; series mostly up to 57.1 µM.
On to `CC(=O)OCC1=C(C(=O)O)N2C(=O)[C@@H](NC(=O)Cc3cccs3)[C@H]2SC1`, for which the Potency entry was “inactive”.
As to `C[C@]12CCC(=O)C=C1CC[C@H]1[C@@H]3CC[C@](O)(C(=O)CO)[C@@]3(C)C[C@H](O)[C@@]12F`, the Potency entry is “inactive”.
`Nc1nc2ccc(OC(F)(F)F)cc2s1`: the Potency result was “inactive”.
The same measure, in the same setting: the value for `COC(=O)C1=C(C)NC(C)=C(C(=O)OCCc2ccc(N3CCN(C(c4ccccc4)c4ccccc4)CC3)cc2)C1c1cccc([N+](=O)[O-])c1` (stereo unspecified) was “inactive”; that for `NC(=O)NC(=O)Cc1ccccc1` was “inactive”; that for `CN1C[C@H](C(=O)N[C@]2(C)O[C@@]3(O)[C@@H]4CCCN4C(=O)[C@H](Cc4ccccc4)N3C2=O)C=C2c3cccc4[nH]cc(c34)C[C@H]21` was “inactive”.
The same measure, in the same setting: the result for `C[C@@H](CN1CC(=O)NC(=O)C1)N1CC(=O)NC(=O)C1` reads “inactive”; that for `CCOC(=O)c1ccccc1O`, “inactive”; that for `Nc1c(I)cc(I)c(C(=O)N(CCC(=O)O)c2ccccc2)c1I`, “inactive”.
Still for that read-out and setting: the result for `O=C(O)/C=C(\CC(=O)O)C(=O)O` reads “inactive”; that for `CC(C)COC(=O)c1ccc(N)cc1`, “inactive”.
`COC(=O)[C@@H]1[C@H]2C[C@H]3c4[nH]c5ccccc5c4CCN3C[C@@H]2CC[C@@H]1O`: the Potency result is “inactive”.
The same measure, in the same setting: the value for `Cc1cccc(C)c1OCC(=O)N[C@@H](Cc1ccccc1)[C@@H](O)C[C@H](Cc1ccccc1)NC(=O)[C@H](C(C)C)N1CCCNC1=O` was “inactive”; that for `CC(=O)Nc1ccc(OC(=O)c2ccccc2OC(C)=O)cc1` was “inactive”.
The same measure, in the same setting: the result for `NC(=O)c1cnccn1` reads “inactive”.
Still for that read-out and setting: the value for `CN=C(NC#N)NCCSCc1nc[nH]c1C` was “inactive”.
Take `O=C(O)CCCCC(=O)O`: the Potency entry is “inactive”.
With `Oc1ccc(OCc2ccccc2)cc1`, the Potency result was “inactive”.
Same read-out and setting: the value for `N#C[C@H]1C[C@H]2C[C@@H]2N1C(=O)[C@@H](N)C12CC3CC(CC(O)(C3)C1)C2` was “inactive”; that for `CSCC[C@H](NC(=O)[C@H](Cc1ccc(OS(=O)(=O)O)cc1)NC(=O)[C@@H](N)CC(=O)O)C(=O)NCC(=O)N[C@@H](Cc1c[nH]c2ccccc12)C(=O)N[C@@H](CCSC)C(=O)N[C@@H](CC(=O)O)C(=O)N[C@@H](Cc1ccccc1)C(N)=O` was “inactive”; that for `CCOC(=O)O[C@]1(C(=O)OCCl)CC[C@H]2[C@@H]3CCC4=CC(=O)C=C[C@]4(C)[C@H]3[C@@H](O)C[C@@]21C` was “inactive”.
The same measure, in the same setting: the value for `CCCNC(C)C(=O)Nc1ccccc1C` (stereo unspecified) was “inactive”; that for `CNNCc1ccc(C(=O)NC(C)C)cc1` was “inactive”; that for `O=c1cc(O)c(Cl)c[nH]1` was “inactive”.
In the case of `O=C(O)c1ccccc1S`, the Potency result was “inactive”.
Still for that read-out and setting: the value for `Nc1nc(-c2ccccc2)c(Br)c(=O)[nH]1` was “inactive”; that for `CCCCCCCN(CC)CCCC(O)c1ccc(NS(C)(=O)=O)cc1` (stereo unspecified) was “inactive”; that for `CC(C)c1ccc2oc3nc(N)c(C(=O)O)cc3c(=O)c2c1` was 10 µM (active).
Same read-out and setting: the result for `O=C(c1ccccc1)c1ccccc1` reads “inactive”.
Turning to `Nc1ncnc2c1ncn2[C@@H]1O[C@H](CO)[C@@H](O)[C@H]1O`, the Potency entry is “inactive”.
Still for that read-out and setting: the value for `Clc1ccc2nsnc2c1NC1=NCCN1` was “inactive”.
Same read-out and setting: the value for `Cc1c(Nc2ncccc2C(=O)O)cccc1C(F)(F)F` was “inactive”; that for `OC[C@H]1O[C@H](O[C@]2(CCl)O[C@H](CCl)[C@@H](O)[C@@H]2O)[C@H](O)[C@@H](O)[C@H]1Cl` was “inactive”; that for `CO[C@@]1(NC(=O)CSCC#N)C(=O)N2C(C(=O)O)=C(CSc3nnnn3C)CS[C@@H]21` was “inactive”.
On the same count and under the same terms, the value for `CN1CCC[C@@H]1c1cccnc1` was “inactive”; that for `CN[C@@H]1CCc2[nH]c3ccc(C(N)=O)cc3c2C1` was “inactive”; that for `CC(C)OC(=O)OCOP(=O)(CO[C@H](C)Cn1cnc2c(N)ncnc21)OCOC(=O)OC(C)C` was “inactive”.
In the case of `Cc1nnc(SCC2=C(C(=O)O)N3C(=O)[C@@H](NC(=O)Cn4cnnn4)[C@H]3SC2)s1`, the Potency result is “inactive”.
